# Data as given in PubChem BioAssay (NCATS).
# Results filed as inconclusive are left out. Activity calls are given as the source filed them. Calls come from the whole dose curve; as a rule, active = well fitted inhibition curve with a large enough effect; inconclusive = small, poorly fitted or top-dose-only effect; inactive = flat fitted curve, though single readings scatter. Bridge positions count the residues as written; N and C are the ends. Square brackets hold non-standard residues; d marks the D form. Peptide text beside a SMILES is read from it. * marks the point of attachment. Ileψ(thiazoline)Cys = CC[C@H](C)[C@H](N)C1=N[C@H](C(=O)*)CS1; d(aIle) = CC[C@H](C)[C@@H](N)C(=O)O; dOrn = NCCC[C@@H](N)C(=O)O
# Test system: DFO2036
# Assay: qHTS profiling for inhibitors of Plasmodium falciparum proliferation (AID 504749); note: nearly all actives have a fitted effect of over 60% in size;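 for activity, negative = inhibition: 0% = DMSO vehicle and full inhibition = artemisinin control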
# Details: P. falciparum in erythrocytes, SYBR Green DNA, 72 h; series mostly up to 12.8 µM; activity, negative = inhibition: at the top concentration
# Procedure, shortened: (§1)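 SYBR Green fluorescence of parasite DNA, read after lysis and overnight dark incubation, measured growth over 72 h in erythrocyte culture at 0.3% parasitemia and 2.5% hematocrit. Data normalised to DMSO and 0.29 uM artemisinin, with plate-drift correction.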
# Potency is the fitted concentration of half-maximal effect.
SMILES,"activity, negative = inhibition",Potency
C[C@@H]1C[C@H]2[C@@H]3C[C@H](F)C4=CC(=O)C=C[C@@]4(C)[C@]3(F)[C@H](O)C[C@]2(C)[C@@]1(O)C(=O)CO,4.69% (inactive),
C[C@H](O)Cn1cnc2c1c(=O)n(C)c(=O)n2C,2.94% (inactive),
CCCCC[C@H](O)/C=C\[C@@H]1[C@H](O)CC(=O)[C@@H]1CCCCCCC(=O)O,-1.65% (inactive),
CC(=C(CCOP(=O)(O)O)SC(=O)c1ccccc1)N(C=O)Cc1cnc(C)nc1N,-0.262% (inactive),
NC[C@@H]1O[C@@H](O[C@H]2[C@H](O)[C@H](O[C@@H]3O[C@H](CO)[C@@H](O)[C@H](N)[C@@H]3O)[C@@H](N)C[C@H]2N)[C@H](N)C[C@@H]1O,11% (inactive),
CCc1c(C)[nH]c2c1C(=O)[C@H](CN1CCOCC1)CC2,-2.84% (inactive),
CC[C@H](C)[C@H](N)C1=N[C@H](C(=O)N[C@@H](CC(C)C)C(=O)N[C@@H](CCC(=O)O)C(=O)N[C@@H](C(=O)N[C@H]2CCCCNC(=O)[C@@H](CC(N)=O)NC(=O)[C@@H](CC(=O)O)NC(=O)[C@@H](Cc3cnc[nH]3)NC(=O)[C@@H](Cc3ccccc3)NC(=O)[C@@H]([C@@H](C)CC)NC(=O)[C@@H](CCCN)NC2=O)[C@@H](C)CC)CS1 ({Ileψ(thiazoline)Cys}-LE[d(aIle)]K[dOrn][d(aIle)][dF][dH][dD][dN]; lactam 4-C),-3.09% (inactive),
O=C(N/N=C\c1ccc([N+](=O)[O-])o1)c1ccc(O)cc1,,2.82 µM (active)
CCOC(=O)O[C@@H](C)OC(=O)[C@@H]1N2C(=O)[C@@H](NC(=O)[C@@H](N)c3ccccc3)[C@H]2SC1(C)C,9.51% (inactive),
Cc1cccc(CN2CCN([C@@H](c3ccccc3)c3ccc(Cl)cc3)CC2)c1,-26.8% (inactive),
Cc1ccsc1/C=C\C1=NCCCN1C,11.4% (inactive),
O=C(O)COCCN1CCN([C@@H](c2ccccc2)c2ccc(Cl)cc2)CC1,12.8% (inactive),
C#C[C@]1(O)CC[C@@H]2[C@H]3CCC4=CCCC[C@@H]4[C@@H]3CC[C@@]21C,-0.875% (inactive),
CC1(C)[C@@H](OC(=O)CCC(=O)O)CC[C@@]2(C)[C@H]1CC[C@@]1(C)[C@H]2C(=O)C=C2[C@H]3C[C@](C)(C(=O)O)CC[C@]3(C)CC[C@@]21C,14.5% (inactive),

# Test system: DIV14
# Assay: as above
# Details: P. falciparum in erythrocytes, SYBR Green DNA, 72 h; series mostly up to 12.8 µM; activity, negative = inhibition: at the top concentration
# Procedure, shortened: as §1
SMILES,"activity, negative = inhibition",Potency
C[C@@H]1C[C@H]2[C@@H]3C[C@H](F)C4=CC(=O)C=C[C@@]4(C)[C@]3(F)[C@H](O)C[C@]2(C)[C@@]1(O)C(=O)CO,-1.19% (inactive),
C[C@H](O)Cn1cnc2c1c(=O)n(C)c(=O)n2C,5.65% (inactive),
CC(=C(CCOP(=O)(O)O)SC(=O)c1ccccc1)N(C=O)Cc1cnc(C)nc1N,1.95% (inactive),
NC[C@@H]1O[C@@H](O[C@H]2[C@H](O)[C@H](O[C@@H]3O[C@H](CO)[C@@H](O)[C@H](N)[C@@H]3O)[C@@H](N)C[C@H]2N)[C@H](N)C[C@@H]1O,3.25% (inactive),
CCc1c(C)[nH]c2c1C(=O)[C@H](CN1CCOCC1)CC2,-12.4% (inactive),
C=C1c2c(Cl)ccc(O)c2C(O)=C2C(=O)[C@@]3(O)C(O)=C(C(N)=O)C(=O)[C@@H](N(C)C)[C@@H]3[C@@H](O)[C@H]12,-15.9% (inactive),
CCC(=O)OCC(=O)[C@@]1(OC(=O)CC)[C@H](C)C[C@@H]2[C@@H]3[C@H]([C@@H](O)C[C@@]21C)[C@]1(C)C=CC(=O)C=C1C[C@@H]3Cl,,5.1 µM (active)
CC[C@H](C)[C@H](N)C1=N[C@H](C(=O)N[C@@H](CC(C)C)C(=O)N[C@@H](CCC(=O)O)C(=O)N[C@@H](C(=O)N[C@H]2CCCCNC(=O)[C@@H](CC(N)=O)NC(=O)[C@@H](CC(=O)O)NC(=O)[C@@H](Cc3cnc[nH]3)NC(=O)[C@@H](Cc3ccccc3)NC(=O)[C@@H]([C@@H](C)CC)NC(=O)[C@@H](CCCN)NC2=O)[C@@H](C)CC)CS1 ({Ileψ(thiazoline)Cys}-LE[d(aIle)]K[dOrn][d(aIle)][dF][dH][dD][dN]; lactam 4-C),1.34% (inactive),
O=C(N/N=C\c1ccc([N+](=O)[O-])o1)c1ccc(O)cc1,,3.22 µM (active)
C[C@@H](CNC1CCCCC1)OC(=O)c1ccccc1,,3.61 µM (active)
CCOC(=O)O[C@@H](C)OC(=O)[C@@H]1N2C(=O)[C@@H](NC(=O)[C@@H](N)c3ccccc3)[C@H]2SC1(C)C,4.4% (inactive),
Cc1ccsc1/C=C\C1=NCCCN1C,-12.7% (inactive),
O=C(O)COCCN1CCN([C@@H](c2ccccc2)c2ccc(Cl)cc2)CC1,-19.9% (inactive),
C#C[C@]1(O)CC[C@@H]2[C@H]3CCC4=CCCC[C@@H]4[C@@H]3CC[C@@]21C,-1.13% (inactive),
CC1(C)[C@@H](OC(=O)CCC(=O)O)CC[C@@]2(C)[C@H]1CC[C@@]1(C)[C@H]2C(=O)C=C2[C@H]3C[C@](C)(C(=O)O)CC[C@]3(C)CC[C@@]21C,1.11% (inactive),
C[C@H](CCC(=O)O)[C@H]1CC[C@@H]2[C@@H]3[C@@H](O)C[C@H]4C[C@@H](O)CC[C@@]4(C)[C@H]3CC[C@@]21C,1.57% (inactive),
